In the library only some 4.4% were active in any assay of this set; here they are far more common.
tim23-1 inh: tim23-1 yeast growth inhibition | actives 1.3% (n = 330,000) | S. cerevisiae tim23-1 growth, BacTiter-Glo luminescence, 24 h | inhibition, % at 20 µM;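 active = growth inhibition of the mutant yeast at or above 50%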;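 also: temperature-sensitive mutant grown at 25 °C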
SKKanGAS inh: inhibitors of SKKanGAS S. pyogenes growth in kanamycin (SK-promoter or general growth effect); BacTiter-Glo, 6 h; inhibition, % at 7.5 µM; actives 1.3% (n = 300,000);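 active = mean replicate score, as percent of positive control median, at least 50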;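 also: strain carries kanamycin resistance gene driven by streptokinase promoter and grows in 40 µg/ml kanamycin; loss of luminescence reflects streptokinase promoter inhibition or plain growth inhibition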
TIM10 inh: inhibits growth of TIM10 yeast strain; S. cerevisiae TIM10 strain growth, BacTiter-Glo luminescence, 24 h; inhibition, % at 10 µM; actives 1.4% (n = 330,000); AID 463195;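 active = inhibition of 40% or more at the single tested concentration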;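 also: wild-type TIM10 isogenic control strain grown at permissive 25 °C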
tim10-1 inh: inhibits growth of tim10-1 mutant yeast; S. cerevisiae tim10-1 ts strain growth, BacTiter-Glo, 24 h; inhibition, % at 20 µM; actives 2.2% (n = 330,000); AID 463190;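 active = inhibition of at least 40%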;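 also: mutant grown at 25 °C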
PfHsp90 set2: reduces growth (ATP signal) of yeast expressing P. falciparum Hsp90; actives 0.32% (n = 310,000); AID 504621; S. cerevisiae expressing PfHsp90, BacTiter-Glo ATP, 48 h; yeast lacking PDR1 and PDR3 efflux regulators; inhibition, % at 9.4 µM;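 active = every replicate shows inhibition above about 80%, whatever the replicate mean, limit read from the data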
TIM10 conf: TIM10 yeast growth inhibition, confirmed. shares compounds with TIM10 inh. inhibition, % at 10 µM. AID 463215. S. cerevisiae tim10 strain growth, BacTiter-Glo luminescence, 24 h. actives 63% (n = 4,600);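 active = inhibition of yeast growth at or above a set limit in either of two replicates at 10 µM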; also: this counterscreen used the strain with wild-type TIM10
tim23-1 confirm: tim23-1 yeast growth inhibition, confirmed | shares compounds with tim23-1 inh | S. cerevisiae tim23-1 growth, BacTiter-Glo luminescence, 24 h | inhibition, % at 20 µM | actives 83% (n = 4,400) | AID 463218;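 active = inhibition above about 39% in either of two replicate wells at 20 µM, limit read from the data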;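 also: temperature-sensitive tim23-1 mutant grown at 25 °C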
A number is an active result; i = inactive; nt = no result shown.

SMILES	tim23-1 inh	SKKanGAS inh	TIM10 inh	tim10-1 inh	PfHsp90 set2	TIM10 conf	tim23-1 confirm
On1onc2c3cc(-c4ccccc4)nc3ccc21	i	nt	61	i	i	53	nt
N/C(=N\OC(=O)/C=C/c1ccccc1Cl)c1ccccn1	i	i	51	i	i	55	nt
CC1(C(=O)NC(=S)N(CCC#N)c2ccccc2)CC1(Cl)Cl (stereo unspecified)	i	i	i	i	nt	nt	nt
CCNC(=S)Nc1cc2oc3ccccc3c2cc1OC	i	i	i	i	i	nt	nt
COc1ccccc1C(CNC(=O)c1cccc(S(=O)(=O)Nc2ccc(F)cc2)c1)N1CCCC1 (stereo unspecified)	nt	nt	nt	nt	i	nt	nt
COc1ccccc1N(C)S(=O)(=O)c1ccc(C(=O)Nc2ccc(C)cc2C)cc1	i	nt	i	i	i	nt	nt
COc1ccc2c(c1)[C@H]1[C@H](CO2)[C@H](c2ccccc2)[C@]2(C)C(=O)Nc3ccc(F)cc3C(=O)N12	i	nt	i	i	i	nt	nt
Cc1ccc(/C=N/Nc2ccc(C(=O)O)cc2)o1	i	i	i	i	i	nt	nt
Cc1cc(Cl)ccc1OCCNC(=S)NC(=O)c1cccnc1	i	i	i	i	i	nt	nt
O=C(Nc1ccc2nc(-c3ccccc3)[nH]c2c1)c1cccs1	59	i	47	i	i	i	69
O=[N+]([O-])c1cccc(S(=O)(=O)[N-]c2nc3ccccc3nc2-n2cc[n+](Cc3ccccc3)c2)c1	i	i	i	i	i	nt	nt
CC(C)(C)c1ccc(C(=O)Nc2cccc([N+](=O)[O-])c2)cc1	nt	i	nt	nt	i	nt	nt
COc1cccc(OCc2cc(C(=O)N(Cc3ccccc3)CC3CC3)no2)c1	i	i	i	i	i	nt	nt
Cc1cccc(C)c1NC(=O)/C(C#N)=C/c1ccsc1	62	i	44	i	i	37	57
COc1cc([N+](=O)[O-])cc2sc(NC(=O)c3c(F)cccc3F)nc12	52	i	47	i	i	44	51
COc1ccc(CC(=O)O/N=C(\N)Cc2ccc(OC)cc2)cc1	i	i	i	i	i	nt	nt
COc1ccc(NC2c3ncccc3C(=O)N2Cc2cccs2)cc1 (stereo unspecified)	i	i	i	i	i	nt	nt
CCOC(=O)c1sc(NC(=O)c2ccccc2)cc1C	64	i	50	i	i	32	72
COc1ccc(Cc2nnc(SCC(=O)Nc3cc(Cl)ccc3C)[nH]c2=O)cc1	i	i	i	i	i	nt	nt
CCOC(=O)c1c(NC(C)=O)sc(/C(C)=N/Nc2ccc(C(=O)O)cc2)c1C	i	i	i	i	i	nt	nt
CCCCN(C(=O)C1CCCC1)c1c(N)n(CCC)c(=O)[nH]c1=O	i	nt	i	i	nt	nt	nt
O=C(Nc1ccc2nc3n(c(=O)c2c1)CCCCC3)c1cc([N+](=O)[O-])ccc1F	68	i	48	i	i	46	55
COc1cc(C(=O)ON=C2C3CC4CC(C3)CC2C4)cc(OC)c1OC	50	i	82	i	i	84	60
Cc1ccc(S(=O)(=O)N(CC(=O)NC2CCCCCC2)c2ccccc2F)cc1	i	i	40	i	i	i	nt
N#C/C(=C\c1ccc(N2CCOCC2)o1)c1nc2ccccc2[nH]1	54	i	42	i	i	31	74
SMILES	tim23-1 inh	SKKanGAS inh	TIM10 inh	tim10-1 inh	PfHsp90 set2	TIM10 conf	tim23-1 confirm
COC(=O)Cc1ccc(NC(=S)NCCSc2ccc(Cl)cc2)cc1	50	i	44	i	i	42	43
Cc1cc(N)nc(=O)n1C1CC(O)C(CO)O1 (stereo unspecified)	nt	nt	nt	nt	i	nt	nt
COc1ccc(N=N/C(=C\O)C(=O)c2cccs2)cc1	76	i	55	i	i	58	65
Cc1ccc(N2C(=O)c3ccccc3C2=O)cc1	i	i	i	i	i	nt	nt
CN(c1ccccc1)C(c1ccc(F)cc1)c1nnnn1C1CCCC1 (stereo unspecified)	i	i	45	i	nt	31	nt
Clc1nc(-c2ccccn2)nc2scc(-c3ccccc3)c12	52	i	50	i	i	i	58
S=c1[nH]nc(-c2ccco2)n1/N=C/C(Cl)=C/c1ccccc1	i	i	i	i	i	nt	nt
COc1cc2ccccc2cc1C(=O)OCc1nc2ccsc2c(=O)[nH]1	i	nt	i	i	i	nt	nt
O=C(Nc1cccc(Cl)c1)N1CCc2ccccc2C1	65	i	64	i	i	62	84
CCOC(=O)c1cccc(NC(=O)CCc2ccccc2)c1	61.2	i	i	i	nt	nt	i
Cc1cccc2cc(/C=C/C(=O)c3ccco3)c(Cl)nc12	50	i	43	i	nt	i	52
c1ccc(NCc2nc3ccccc3n2CCOc2ccccc2)cc1	52	i	43	i	i	50	52
COc1ccc(OCC(O)Cn2cnc(-c3ccc(Br)cc3)c2)cc1 (stereo unspecified)	i	i	52	i	i	i	nt
Cc1ccc(-c2cn(-c3ccccc3F)c(=S)[nH]2)cc1	61	i	45	i	i	47	48
COc1ccc(Oc2ccc3c(C(F)(F)F)cc(C(F)(F)F)nc3n2)cc1	i	i	i	i	i	nt	nt
O=C(O)CNC(=O)c1ccccc1NC(=O)c1ccco1	i	nt	i	i	nt	nt	nt
O=C(NCC1CCCO1)c1cnn2c(C(F)F)cc(C3CC3)nc12 (stereo unspecified)	i	i	i	i	i	nt	nt
COc1ccc(NC(=O)COC(=O)CCOc2ccccc2C)cc1Cl	i	i	i	i	i	nt	nt
CCc1ccn2cc(-c3cc(-c4ccccc4)no3)nc2c1	61	i	62	i	i	56	81
CCOC(=O)c1sc(=NC(=O)c2ccccc2)n(C)c1C	54	i	71	i	i	62	74
Cc1cccc(/C(N)=N/OC(=O)c2ccc(Cl)cc2Cl)c1	66	i	86	i	i	88	40
Cc1cc([N+](=O)[O-])cc(/C=N\NC(=O)C2COc3ccccc3O2)c1O (stereo unspecified)	67	106	45	i	i	36	70
CCCNC(=O)CN1C(=O)COc2ccc(S(=O)(=O)N3CC(C)CC(C)C3)cc21 (stereo unspecified)	i	i	i	i	i	nt	nt
Cc1ccc(S(=O)(=O)N2CCN(C(=O)CN3C(=O)c4ccccc4C3=O)CC2)c(C)c1	i	nt	i	i	nt	nt	nt
COc1cc(CNC2CCCC2)c(Br)cc1OC1CCCC1	i	i	i	i	i	nt	nt
Cc1ccc(-n2sc3ccccc3c2=O)cc1	59	96	65	i	i	i	56
O=C(c1ccc(Cl)cc1)C(CN1CCCCC1)c1ccccc1 (stereo unspecified)	62	i	58	i	i	63	i
CN(C)S(=O)(=O)c1cccc(NC(=S)NC2CCCCC2)c1	i	i	i	i	nt	nt	nt
CCCCCCSc1ccc(-c2nc3ccc(C)cn3c2NCc2ccccc2)cc1OC	i	i	i	i	i	nt	nt
